ADAM17 inh: ADAM17 inhibitors, primary screen, biochemical, QFRET; Disintegrin and metalloproteinase domain-containing protein 17 (Homo sapiens), P78536; recombinant ADAM17, EDANS/DABCYL FRET peptide cleavage; inhibition, % at 6.95 µM; actives 0.83% (n = 370,000); AID 720648, 2013;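 active = inhibition above the mean of compounds lying between control limits plus 3 SD, set per campaign, cut at about 8.5% in these data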;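 note: 0% = DMSO-only wells as the low control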
sPLA2-III inh: human group III sPLA2 inhibitors, primary screen, biochemical, QFRET, BODIPY PC-A2 liposome substrate; inhibition, % at 12.2 µM; actives 0.56% (n = 370,000); AID 743126, 2013; QFRET BODIPY PC-A2 liposome hydrolysis, fluorescence;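 active = inhibition above mean plus 3 SD of compounds lying within the high and low control bounds, cut at about 19% in these data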;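 note: 0% = median of test compound wells and 100% = no enzyme DMSO wells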
GRIN3A LBD mod: binders of NR3A ligand-binding domain, primary screen, biophysical, differential scanning fluorimetry, uHTS | Glutamate receptor ionotropic, NMDA 3A (GRIN3A) ligand-binding domain | NR3A LBD differential scanning fluorimetry, Tm shift; 0% = protein alone, 100% = glycine-bound protein | Tm shift relative to glycine control, % at 25 µM | actives 2.5% (n = 340,000) | AID 1259313, 2017;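 active = melting temperature shift of at least 10% of the positive control shift, at one fixed dose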
FAS-TE inh: FAS thioesterase domain inhibitors, primary screen, biochemical, fluorescence intensity, uHTS; Fatty acid synthase (Homo sapiens), P49327; recombinant FAS-TE, OMFH fluorogenic substrate, fluorescence endpoint; inhibition, % at 15 µM; actives 0.67% (n = 360,000); AID 602261, 2012;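 active = compounds whose normalised, plate-corrected inhibition of enzyme fluorescence in the single-dose primary screen is 50% or more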;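 note: 0% = DMSO with enzyme and 100% = substrate without enzyme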
ADAM10 inh: human ADAM10 inhibitors, primary screen, biochemical, QFRET, HTS; Disintegrin and metalloproteinase domain-containing protein 10 (Homo sapiens), O14672; recombinant ADAM10, EDANS/DABCYL FRET peptide cleavage, 3 h; inhibition, % at 7 µM; actives 0.62% (n = 370,000);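 active = inhibition above a per-campaign cutoff equal to the mean of compounds falling between control-based bounds plus 3 SD, cut at about 20% in these data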;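 note: 0% = DMSO wells while the 100% control is not disclosed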
Target sequence (O14672 214-748 limits assumed): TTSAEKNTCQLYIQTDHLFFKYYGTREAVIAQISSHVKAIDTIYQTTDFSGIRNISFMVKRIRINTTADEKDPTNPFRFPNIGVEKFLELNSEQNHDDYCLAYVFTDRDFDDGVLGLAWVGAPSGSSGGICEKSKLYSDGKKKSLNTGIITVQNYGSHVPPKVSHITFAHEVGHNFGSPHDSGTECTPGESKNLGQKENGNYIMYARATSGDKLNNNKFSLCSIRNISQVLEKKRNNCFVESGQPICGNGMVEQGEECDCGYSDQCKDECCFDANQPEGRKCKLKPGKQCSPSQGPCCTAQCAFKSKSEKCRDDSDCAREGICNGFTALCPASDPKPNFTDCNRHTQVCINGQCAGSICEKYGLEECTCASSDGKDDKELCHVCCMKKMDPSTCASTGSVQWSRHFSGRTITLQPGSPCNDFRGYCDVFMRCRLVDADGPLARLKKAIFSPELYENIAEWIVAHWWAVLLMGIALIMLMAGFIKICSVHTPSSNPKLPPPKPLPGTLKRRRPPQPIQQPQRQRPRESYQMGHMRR
* hit, by the source's call. A selection: hits, their analogues and other compounds. The true share with any hit is near 4.3%.

`O=C1C2C3c4ccccc4C(c4ccccc43)[C@@H]2C(=O)N1c1nc(-c2ccccc2)cs1` (some centres not stated) gave ADAM17 inh 3.5, sPLA2-III inh -0.5, GRIN3A LBD mod -1.7, FAS-TE inh 52.5* and ADAM10 inh 0.2.
Screening COC(=O)c1cc2c(c3c4cc(F)ccc4n(S(=O)(=O)c4ccc(OC)cc4)c13)C(=O)N(C)C2 returned ADAM17 inh -0.8, sPLA2-III inh -2.5 and ADAM10 inh -2.2.
For C[C@@H]1OCN(C)[C@H]2C[C@H]3c4[nH]c5cccc(-c6cccc(F)c6)c5c4CCN3C(=O)[C@@H]12 the results were ADAM17 inh -25.6, sPLA2-III inh 0.4 and ADAM10 inh -79.6.
Screening COC(=O)c1cc(-c2ccc(-c3ccccc3)c(F)c2)c(=O)n2c1CCC2 returned ADAM17 inh -9.0, sPLA2-III inh 2.9 and ADAM10 inh -25.8.
For O=C(COCc1ccccc1)N1CC[C@H]2[C@H](CCCN2Cc2ccccc2)C1 the results were ADAM17 inh -1.0, sPLA2-III inh -2.3 and ADAM10 inh 1.0.
COc1cc2ccccc2cc1C(=O)N/N=C/c1cccnc1 was read as ADAM17 inh -12.5, sPLA2-III inh 3.7, GRIN3A LBD mod 82.9*, FAS-TE inh -4.6 and ADAM10 inh -26.8.
N=C(N)c1ccc(N=Nc2c(O)ccc3c2[nH]c2ccccc23)cc1 was read as ADAM17 inh -2.3, sPLA2-III inh 5.4, GRIN3A LBD mod 29.1*, FAS-TE inh -36.6 and ADAM10 inh -10.8.
Screening Cc1onc(-c2c(Cl)cccc2Cl)c1C(=O)Nc1ccc2c(c1)OCCO2 returned ADAM17 inh 0.7, sPLA2-III inh -9.6, GRIN3A LBD mod 0.4, FAS-TE inh 6.6 and ADAM10 inh -6.2.
CCn1c(=O)n2n(c1=O)[C@H]1C[N+](Cc3ccc4c(c3)OCO4)=C(N)NC1=C(C)C2 was read as ADAM17 inh 0.1, sPLA2-III inh 3.3 and ADAM10 inh 2.0.
Screening O=S1(=O)c2ccc(N3CCCC3)cc2Oc2ccccc2CN1Cc1cn(Cc2cccc(C(F)(F)F)c2)nn1 returned ADAM17 inh 4.7, sPLA2-III inh 13.5 and ADAM10 inh 8.5.
For Nc1cc(-c2ccc(Br)cc2)[nH]n1 the results were ADAM17 inh 3.9, sPLA2-III inh 9.4, GRIN3A LBD mod 11.6*, FAS-TE inh -10.9 and ADAM10 inh -1.3.
`CN(C)c1ccc(/C=N/N2C(=S)SC(C)(C)C2N(O)C(=O)Nc2ccc([N+](=O)[O-])cc2)cc1` (configuration not stated) gave ADAM17 inh 2.5, sPLA2-III inh -20.1, GRIN3A LBD mod 10.9*, FAS-TE inh -192.6 and ADAM10 inh 3.6.
Screening S=C(Nc1ccccc1)Nc1ccc(OCc2ccccc2)cc1 returned ADAM17 inh 0.7, sPLA2-III inh -0.7, GRIN3A LBD mod 8.7, FAS-TE inh -5.7 and ADAM10 inh 6.8.
Screening Cc1cccc(-n2ncc3c(Nc4ccc(F)cc4)ncnc32)c1 returned ADAM17 inh -1.5, sPLA2-III inh -2.4, GRIN3A LBD mod 24.4*, FAS-TE inh 7.7 and ADAM10 inh -3.8.
COc1cc(NS(=O)(=O)c2ccc(Nc3nc(-c4cccc([N+](=O)[O-])c4)cs3)cc2)nc(OC)n1 was read as ADAM17 inh 4.1, sPLA2-III inh -167.1, GRIN3A LBD mod 28.9*, FAS-TE inh 23.8 and ADAM10 inh 10.9.
For S=C(NNC(=S)Nc1ccccc1)Nc1ccccc1 the results were ADAM17 inh 2.8, sPLA2-III inh -0.6, GRIN3A LBD mod 34.5*, FAS-TE inh -5.7 and ADAM10 inh 5.8.
`COc1ccc(NC(=O)c2cc(-c3cc(Cl)ccc3OC)n[nH]2)cc1OC` gave ADAM17 inh 3.0, sPLA2-III inh -4.5, FAS-TE inh 13.7 and ADAM10 inh 8.1.
Screening COCCCNC(=O)C[C@H]1C[C@@]2(C(=O)OC)C(=C[C@H](COCc3ccccc3)O[C@@H]2C)N(Cc2ccccc2)C1=O returned ADAM17 inh 1.7, sPLA2-III inh 0.5 and ADAM10 inh 0.2.
`O=C(N/N=C/c1c(Cl)cccc1Cl)C(=O)NC1CC1` gave ADAM17 inh -1.2, sPLA2-III inh -4.1, GRIN3A LBD mod 10.3*, FAS-TE inh -1.4 and ADAM10 inh -7.8.
`Cc1ccc(-n2nc3ccc(NC(=O)c4ccc5c(c4)OCO5)cc3n2)cc1` gave ADAM17 inh 2.0, sPLA2-III inh -2.2, GRIN3A LBD mod 12.9*, FAS-TE inh -2.3 and ADAM10 inh -5.6.
For COc1cccc(C(=O)N(CCN2CCOCC2)Cc2ccc(OC)c(OC)c2)c1 the results were ADAM17 inh 7.2, sPLA2-III inh 1.2 and ADAM10 inh 4.4.
For COc1ccc(NC(=O)c2ccc(-c3ccc([N+](=O)[O-])cc3)o2)cc1 the results were ADAM17 inh 3.3, sPLA2-III inh -6.1, GRIN3A LBD mod 24.9*, FAS-TE inh 27.7 and ADAM10 inh 4.6.
For COc1ccc(C2CCC3(CCC(=O)N3CCO)CC2)cc1 (configuration not stated) the results were ADAM17 inh -4.3, sPLA2-III inh 9.0 and ADAM10 inh -5.8.
O=C(Cc1ccc(Cl)cc1Cl)Nc1cccc(S(=O)(=O)Nc2ccccc2F)c1 was read as ADAM17 inh 5.2, sPLA2-III inh -42.0, GRIN3A LBD mod 25.6*, FAS-TE inh -7.2 and ADAM10 inh -3.4.
`CCCCOC(=O)C1CN(c2ccccc2)N=C1C(=O)OCC` (configuration not stated) gave ADAM17 inh -73.2, sPLA2-III inh 12.9, GRIN3A LBD mod 14.7*, FAS-TE inh 11.3 and ADAM10 inh -214.9.
COC(=O)[C@]12C[C@H](CC(=O)N3CCCCC3)C(=O)N(Cc3ccc4c(c3)OCO4)C1=C[C@H](C(C)(C)C)O[C@@H]2C was read as ADAM17 inh -0.4, sPLA2-III inh -0.4 and ADAM10 inh -3.0.
`CC(=O)c1cccc(NS(=O)(=O)c2ccc(N/C=C/C(=O)c3ccc(F)cc3)cc2)c1` gave ADAM17 inh 2.2, sPLA2-III inh -56.4, GRIN3A LBD mod 18.1*, FAS-TE inh 31.6 and ADAM10 inh -0.4.

High-throughput results deposited in PubChem BioAssay by several laboratories.
